# Data from PMC5540273 (PLoS ONE, 2017).
# Tested on: NEK10
# Details: concentration: 1 μM, replicates: in singlicate; n = 1
# 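Also: KINOMEscan kinase panel screen.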
row,SMILES,%Inh [%]
1,Cc1cccc(-c2nc(-c3ccc(S(C)(=O)=O)cc3)sc2-c2ccncc2)c1,0
2,Nc1nc(-c2ccc3c(N)n[nH]c3c2)cc(N2CCCC2)n1 [GSK2227430],0
3,NCC(NC(=O)c1cc(-c2cn[nH]c2)c(-c2ccnc3[nH]ccc23)s1)c1ccccc1.O=C(O)C(F)(F)F.O=C(O)C(F)(F)F (stereo not drawn) [GSK1325775],50
4,Cc1c(Cn2c(C)nn3c(=O)cc(N4CCOC(C)C4)nc23)cccc1C(F)(F)F (stereo not drawn) [GSK2344444],2
5,O=C(Nc1cccc(-c2nn3ncccc3c2-c2ccnc(Nc3cccc(C(F)(F)F)c3)n2)c1)c1c(F)cccc1F [GSK299495],17
6,N#Cc1c(N2CCOCC2)sc(-c2ccn[nH]2)c1-c1ccc(Cl)cc1,4
7,CCc1nc(-c2cccc(C)c2)c(-c2ccnc(NCc3ccccc3)c2)s1,0
8,Nc1nccc(-c2c(-c3ccc(F)cc3)ncn2C2CCN(CC(F)(F)F)CC2)n1 [SB-236560],42
9,CC(=O)Nc1ccc(COc2ccc(Nc3ccnc4cc(-c5ccccn5)ccc34)cc2)cc1.Cl [GW440148],3
10,O=C(NCCCN1CCOCC1)c1cccc(Nc2nccc(Nc3ccc(Oc4ccccc4)cc3)n2)c1 [GW663929],0
11,COc1cc2c(cc1OCCN1CCN(C)CC1)ncc1c3ccc(C#N)cc3[nH]c21,15
12,COc1ccc(Nc2ncc(C#N)c(Nc3ccccc3C(N)=O)n2)cc1N1CCN(C)CC1.Cl [GSK1558669],94.1
